Inconclusive results are not listed. Entries that show only a call come without a potency. Unmarked numbers belong to inactive results. Calls of active or inactive are those of the source. Calls come from the whole dose curve; as a rule, active = well fitted curve in the direction sought with a large enough effect; inconclusive = small, poorly fitted or top-dose-only effect, or another doubt; inactive = no such curve, though single readings can be large; an effect the other way counts as inactive or inconclusive.
Key:
[1] = qHTS of pediatric cancer cell lines to identify multiple opportunities for drug repurposing: Primary screen for U-2 OS cells (AID 1347096); note: nearly all actives have a fitted effect of over 50% in size
How it was run: (§1)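 Viability after 48 h compound treatment at 37C, 500-1,000 cells/well, read as ATP luminescence with CellTiter-Glo. Primary screens used 11-point (MIPE, 0.78 nM-46 µM) or 8-point (NPC, 0.59 nM-46 µM) final concentrations; follow-up screens used 11-point dilutions.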

[2] = qHTS of pediatric cancer cell lines to identify multiple opportunities for drug repurposing: Primary screen for Saos-2 cells (AID 1347097); note: nearly all actives have a fitted effect of over 40% in size
How it was run: (§2)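 Primary screen of approved and investigational compounds on cells in growth media at 37 degrees C, 5% CO2. MIPE set at 11-point and NPC set at 8-point dilutions; viability scored by ATP-based luminescence at 48 hours.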

[3] = qHTS of pediatric cancer cell lines to identify multiple opportunities for drug repurposing: Primary screen for SK-N-SH cells (AID 1347098); note: nearly all actives have a fitted effect of over 65% in size
How it was run: (§3)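 Cells (500-1,000/well) rested 5 h, then received compounds for 48 h; metabolically active cells were measured by CellTiter-Glo luminescence. Final concentrations spanned up to 46 µM (MIPE, 11-point) or 0.59 nM-46 µM (NPC, 8-point) in primary screens, 11-point in follow-ups.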

[4] = qHTS of pediatric cancer cell lines to identify multiple opportunities for drug repurposing: Primary screen for NB1643 cells (AID 1347099); note: nearly all actives have a fitted effect of over 50% in size
How it was run: as §2

[5] = qHTS of pediatric cancer cell lines to identify multiple opportunities for drug repurposing: Primary screen for LAN-5 cells (AID 1347100)
How it was run: as §1

[6] = qHTS of pediatric cancer cell lines to identify multiple opportunities for drug repurposing: Primary screen for BT-12 cells (AID 1347101); note: nearly all actives have a fitted effect of over 25% in size
How it was run: as §3

[7] = qHTS of pediatric cancer cell lines to identify multiple opportunities for drug repurposing: Primary screen for Rh18 cells (AID 1347102); note: nearly all actives have a fitted effect of over 65% in size
How it was run: as §1

[8] = qHTS of pediatric cancer cell lines to identify multiple opportunities for drug repurposing: Primary screen for OHS-50 cells (AID 1347103); note: nearly all actives have a fitted effect of over 40% in size
How it was run: as §3

[9] = qHTS of pediatric cancer cell lines to identify multiple opportunities for drug repurposing: Primary screen for RD cells (AID 1347104); note: nearly all actives have a fitted effect of over 55% in size
How it was run: as §2

[10] = qHTS of pediatric cancer cell lines to identify multiple opportunities for drug repurposing: Primary screen for MG 63 (6-TG R) cells (AID 1347105); note: nearly all actives have a fitted effect of over 50% in size
How it was run: as §2

[11] = qHTS of pediatric cancer cell lines to identify multiple opportunities for drug repurposing: Primary screen for Rh30 cells (AID 1347107); note: nearly all actives have a fitted effect of over 75% in size
How it was run: as §1

[12] = qHTS of pediatric cancer cell lines to identify multiple opportunities for drug repurposing: Primary screen for Rh41 cells (AID 1347108); note: nearly all actives have a fitted effect of over 70% in size
How it was run: as §2

[13] = qHTS of pediatric cancer cell lines to identify multiple opportunities for drug repurposing: Primary screen for control Hh wild type fibroblast cells (AID 1347106); note: nearly all actives have a fitted effect of over 55% in size
How it was run: as §1

[14] = qHTS of pediatric cancer cell lines to identify multiple opportunities for drug repurposing: Confirmatory screen for NB1643 cells (AID 1347109); note: nearly all actives have a fitted effect of over 45% in size
How it was run: as §1

[15] = qHTS of pediatric cancer cell lines to identify multiple opportunities for drug repurposing: Confirmatory screen for A673 cells (AID 1347110); note: nearly all actives have a fitted effect of over 65% in size
How it was run: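 Forty-eight-hour viability assay. Follow-up compounds ran at 11-point dilutions; positive control bortezomib at 2.3 uM final, neutral control DMSO.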

[16] = qHTS of pediatric cancer cell lines to identify multiple opportunities for drug repurposing: Confirmatory screen for SK-N-MC cells (AID 1347111);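 note: cells exposed to compound for 48 h before the readout; nearly all actives have a fitted effect of over 70% in size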
How it was run: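 SK-N-MC cells at 500-1,000 cells/well in growth media were pre-incubated 5 h, then exposed to compounds at 11-point dilutions for 48 h at 37 degrees C, 5% CO2. Viability was read as CellTiter-Glo luminescence.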

[17] = qHTS of pediatric cancer cell lines to identify multiple opportunities for drug repurposing: Confirmatory screen for BT-12 cells (AID 1347112); note: nearly all actives have a fitted effect of over 55% in size
How it was run: as §1

[18] = qHTS of pediatric cancer cell lines to identify multiple opportunities for drug repurposing: Confirmatory screen for LAN-5 cells (AID 1347113); note: nearly all actives have a fitted effect of over 65% in size
How it was run: as §1

[19] = qHTS of pediatric cancer cell lines to identify multiple opportunities for drug repurposing: Confirmatory screen for DAOY cells (AID 1347114); note: nearly all actives have a fitted effect of over 65% in size
How it was run: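 Viability measured as metabolically active cells via CellTiter-Glo luminescence following 48 hours of compound exposure, 11-point dilutions in confirmatory testing. 500-1,000 cells/well plated 5 hours before dosing; controls were DMSO and 2.3 µM bortezomib.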

[20] = qHTS of pediatric cancer cell lines to identify multiple opportunities for drug repurposing: Confirmatory screen for NB-EBc1 cells (AID 1347115); note: nearly all actives have a fitted effect of over 45% in size
How it was run: as §1
Potency is the fitted concentration of half-maximal effect.

SMILES	Potency [1]	Potency [2]	Potency [3]	Potency [4]	Potency [5]	Potency [6]	Potency [7]	Potency [8]	Potency [9]	Potency [10]	Potency [11]	Potency [12]	Potency [13]	Potency [14]	Potency [15]	Potency [16]	Potency [17]	Potency [18]	Potency [19]	Potency [20]
C[C@H]1C[C@@H]2[C@@H]([C@@H](O)C[C@@]3(C)[C@H]2CC[C@]3(O)C(=O)CO)[C@@]2(C)C=CC(=O)C=C12	inactive	inactive	inactive	inactive	inactive	inactive	inactive	inactive	inactive	inactive	inactive	inactive								
CN1c2cc(O)c(N=NC(N)=O)cc2CC1S(=O)(=O)O (stereo unspecified)	inactive	inactive	inactive	inactive	inactive	inactive	inactive	inactive	inactive	inactive	inactive	inactive	inactive							
O=C(c1cncc(Br)c1)N1CCC(N2CCCC2)CC1	inactive	inactive	inactive	inactive	inactive	inactive	inactive	inactive	inactive	inactive	inactive		inactive							
COc1cc2c(Oc3ccc(-c4cnc(Nc5ccc(F)cc5)n(C)c4=O)cc3F)ccnc2cc1OCCCN1CCOCC1	14.8 µM (active)	2.09 µM (active)	15.2 µM (active)	14.8 µM (active)	1.18 µM (active)	21.7 µM (active)	2.64 µM (active)	0.306 µM (active)	9.35 µM (active)	3.72 µM (active)	9.35 µM (active)	4.69 µM (active)	23.5 µM (active)	11.7 µM (active)	4.14 µM (active)	2.93 µM (active)	20.8 µM (active)	7.37 µM (active)	11.7 µM (active)	18.5 µM (active)
Cc1ccc(C(=O)Nc2cccc(C(F)(F)F)c2)cc1-c1ccc2nc(NCCN3CCOCC3)ncc2c1	inactive	5.9 µM (active)	9.61 µM (active)	5.26 µM (active)	14.8 µM (active)	7.69 µM (active)	7.43 µM (active)	3.85 µM (active)	5.9 µM (active)	14.8 µM (active)		14.8 µM (active)	14.8 µM (active)	6.57 µM (active)	13.1 µM (active)	14.7 µM (active)		9.27 µM (active)	20.8 µM (active)	
CC1(C)OC2=C(C(=O)c3ccccc3C2=O)[C@H](NCc2ccccc2)[C@H]1O	9.35 µM (active)	5.9 µM (active)	4.82 µM (active)	4.18 µM (active)	5.26 µM (active)	13.7 µM (active)	7.43 µM (active)	4.32 µM (active)	10.5 µM (active)	9.35 µM (active)	5.9 µM (active)	7.43 µM (active)	23.5 µM (active)	7.37 µM (active)	2.93 µM (active)	5.22 µM (active)	20.8 µM (active)	7.37 µM (active)	8.27 µM (active)	9.27 µM (active)
CC(C)c1ccc(Cn2ccc3c4c(N)nc(NC5CC5)nc4ccc32)cc1	18.7 µM (active)	4.69 µM (active)	21.5 µM (active)	18.7 µM (active)	18.7 µM (active)	4.32 µM (active)	18.7 µM (active)	4.85 µM (active)	14.8 µM (active)	14.8 µM (active)	18.7 µM (active)	3.72 µM (active)								
CN1CCN(c2ccc3nc(-c4c(N)c5c(F)cccc5[nH]c4=O)[nH]c3c2)CC1	18.7 µM (active)	5.9 µM (active)	15.2 µM (active)	16.6 µM (active)	4.69 µM (active)	17.2 µM (active)	20.9 µM (active)	1.72 µM (active)	18.7 µM (active)	inactive			inactive							
O=C(O)CO.[NH2-].[NH2-].[Pt+2]	inactive	inactive	inactive	inactive	inactive	inactive	inactive	inactive	inactive	inactive	inactive	inactive	inactive							
Nc1ccn([C@@H]2CS[C@H](CO)O2)c(=O)n1	inactive	inactive	inactive	inactive	inactive	inactive	inactive	inactive	inactive	inactive	inactive	inactive	inactive							
CCOc1ccccc1OCCNC(C)Cc1ccc(OC)c(S(N)(=O)=O)c1 (stereo unspecified)	inactive	inactive	inactive	inactive	inactive	inactive	inactive	inactive	inactive	inactive	inactive	inactive	inactive							
